The panel holds about 83,000 compounds, 20% with a hit somewhere; the sample as a whole holds those more often.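 Testing used 96-well plates and a 48-hour single-concentration exposure. Example: -40 means 40% of the starting cells died.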 A number with no mark means an inactive call. The source made the active and inactive calls. Rule for the calls: active = growth percent below 10; inactive = the rest.

Common to all, as to test: NCI-60 one-dose screen, 48 h (100 = growth as untreated, 0 = no growth, -100 = all killed)
Settings in all cases: 10 µM unless noted

The test system of assay [1] is HCT-15 colon.
Assay [2] relates to SNB-75 CNS.
Assay [3] relates to SNB-19 CNS.
Assay [4] relates to U251 CNS.
The test system of assay [5] is PC-3 prostate.
Assay [6] deals with SK-MEL-5 melanoma.
Assay [7] concerns UACC-62 melanoma.
In assay [8] the test system is LOX IMVI melanoma.
Assay [9] concerns SK-MEL-28 melanoma.
In assay [10] the test system is SK-MEL-2 melanoma.
The test system of assay [11] is EKVX NSCLC.
Assay [12] concerns SN12C renal.
Assay [13] relates to UO-31 renal.
Assay [14] deals with TK-10 renal.
Assay [15] has as its system ACHN renal.
For assay [16], the system named is A498 renal.
In assay [17] the test system is CCRF-CEM leukemia.
The subject of assay [18] is MOLT-4 leukemia.
The test system of assay [19] is CAKI-1 renal.

For the compound `COc1c(N2CC3CCCNC3C2)c(F)cc2c(=O)c(C(=O)N/N=C/c3ccc(Br)cc3)cn(C3CC3)c12` (centres undefined), the growth is 1.76% (active) in [1]; 103% in [2]; 88.3% in assay [3]; 86.9% in [4]; 65.1% in assay [5]; 84% in [6]. Also, the growth in [7] was 43%; in [8], -73.5% (active); in assay [9] it was 86.2%; in assay [10], 100%; in assay [11], 90.4%; in assay [12] it was 78.8%. The growth in assay [13] was 60.5%; in assay [14], 121%; in [15] it was 89.2%; in assay [16] it was 74.3%; in [17], 55.3%; in [18] it was 54.9%.

Consider `O=C(Nc1ccc(F)c(F)c1)c1cc(-c2ccc(F)cc2F)ccc1O`, for which the growth in [1] was 2.24% (active); in assay [2] it was -0.285% (active); in assay [3], 12.5%; in assay [4], 11.4%; in [5] it was 8.32% (active); in assay [6] it was -79.9% (active). The growth in [7] is -18.3% (active); in assay [8], 2.89% (active); in assay [9], 20%; in [10] it was -11.3% (active); in assay [11], 8.23% (active); in assay [12], -1.95% (active). The growth in assay [13] was -12.5% (active); in [14] it was 14.2%; in assay [15], 2% (active); in assay [19], -18.8% (active); in assay [16], -53.2% (active); in [17], 15.2%. Besides, the growth in [18] is 2.67% (active).

`O=C(CN1CCN(c2cc(=O)n(-c3ccccc3)c3ccccc23)CC1)Nc1nc(-c2ccccc2)cs1`: the growth in assay [1] is 25.2%; in [2] it was 71.6%; in [3], 85.2%; in assay [4], 59.2%; in [5], 32.5%; in assay [6], 5.29% (active). Moreover, the growth is 49.4% in [8]; 71.2% in assay [9]; 88.9% in assay [10]; 45.5% in assay [11]; 82.1% in assay [12]; 41.6% in [13]. In addition, the growth is 97.7% in assay [14]; 63.8% in [15]; 61.4% in assay [19]; 66.2% in assay [16]; 39.6% in assay [17]; 17.8% in assay [18].

Consider `COc1ccc([C@@H]2[C@@H](O)C(=O)N2c2cc(OC)c(OC)c(OC)c2)cc1F`, for which the growth in [1] is 7.95% (active); in assay [2] it was 17.6%; in assay [3], 24.7%; in [4] it was 12.2%; in assay [5], 20.9%; in assay [6], -34% (active). Further, the growth in assay [7] was 33.4%; in assay [8], -4.8% (active); in assay [9] it was 68.6%; in assay [10] it was -5.37% (active); in [11], 41.8%; in [13], 30.1%. The growth was 86.3% in [14]; 28.4% in assay [15]; 30.3% in assay [19]; -29.5% (active) in [16]; 18.5% in [17].

For `COC(=O)C1(C)CCC[C@]2(C)[C@H]3C[C@H]4C(C(C)C)=C[C@]3(CC[C@@H]12)[C@H]1[C@@H]4[C@@H](OC(=O)c2ccco2)CC[C@@H]1OC(=O)c1ccco1` (some centres undefined), the growth is 107% in assay [1]; 97.8% in assay [2]; 98.4% in assay [3]; 87.9% in assay [5]; 102% in [6]; 92.6% in [7]. The growth in assay [8] was 111%; in assay [9] it was 104%; in assay [12], 101%; in [13], 101%; in [14], 105%; in assay [15], 112%. The growth in assay [19] was 95.8%; in assay [16] it was 115%; in [17], 105%; in assay [18], 103%.

On to `COc1cc(/C=C2\C(=O)Nc3cc(Cl)ccc32)ccc1OCc1ccc(F)cc1`, for which the growth in assay [1] is 89%; in [2], 104%; in assay [3] it was 104%; in assay [4], 111%; in assay [5], 87%; in [6], 99%. In addition, the growth in assay [7] is 88.8%; in assay [8] it was 93.5%; in assay [10], 99.8%; in assay [11], 76.5%; in assay [12] it was 95.9%; in [13], 79.8%. Moreover, the growth in assay [14] was 185%; in assay [15] it was 93.6%; in assay [16], 94.2%; in assay [18], 100%.

Regarding `C=C(C)[C@@H]1CC[C@]2(COP(=O)(OCC)OCC)CC[C@]3(C)[C@H](CC[C@@H]4[C@@]5(C)CCCNC(C)(C)[C@@H]5CC[C@]43C)[C@@H]12`, the growth is 16.6% in assay [1]; 37% in assay [2]; 58.3% in [3]; 37.4% in assay [4]; 26.3% in [5]; 37.4% in assay [6]. In addition, the growth in assay [7] was 80.3%; in assay [8] it was -87.9% (active); in assay [9] it was -38.2% (active); in [10] it was 92.7%; in assay [11] it was 40.4%; in assay [12], 46.6%. Also, the growth in [13] is 30.9%; in [14], 58.9%; in [15], 59.2%; in [19] it was 29.1%; in assay [16], 55%; in assay [18], -29.8% (active).

On to `C#Cc1nc(/C=C/C(=O)c2nccn2C)cs1`, for which the growth was -72.9% (active) in assay [1]; -3.26% (active) in assay [2]; -79.2% (active) in assay [3]; -74.3% (active) in assay [4]; -78.9% (active) in assay [5]; -84.2% (active) in assay [6]. Besides, the growth in [7] is -84.3% (active); in assay [8], -81.4% (active); in assay [9], -31.9% (active); in [10] it was 18.6%; in assay [11], -59.4% (active); in assay [12] it was -47.2% (active). In addition, the growth in assay [13] was -80.7% (active); in assay [14] it was -18.8% (active); in assay [15], -94% (active); in assay [19] it was -55.7% (active); in [16], -88.1% (active); in assay [17] it was -21.6% (active). In addition, in [18], the growth was -31.2% (active).

`O=C(CNc1nc(-c2cccc([N+](=O)[O-])c2)cs1)Nc1cccc([N+](=O)[O-])c1`: the growth is 3.96% (active) in assay [1]; 52.9% in [2]; -12.3% (active) in assay [3]; -14.8% (active) in assay [4]; -37.8% (active) in assay [5]; -84.5% (active) in assay [6]. The growth in assay [7] is -62.6% (active); in assay [8], -74.3% (active); in assay [9] it was -24.3% (active); in assay [10], 9.35% (active); in assay [11], 52.9%; in [13] it was -79.3% (active). The growth in assay [14] was -13.6% (active); in assay [15], -20.1% (active); in [19], -10.3% (active); in assay [16], -77.4% (active); in [17], -0.65% (active); in assay [18] it was 6.77% (active).

The record behind these values is PubChem BioAssay (NCI).
